NSD2 HMT inh – NSD2 histone methyltransferase inhibitors, primary screen, biochemical, AlphaScreen, single concentration, set 2. Histone-lysine N-methyltransferase NSD2 (Homo sapiens), O96028. NSD2 peptide methylation, 120 min. inhibition, % at 12.5 µM. 310,000 tested, 0.54% active. AID 743445, 2014
miR122 inh – miR-122 Renilla sensor signal increase in Huh7, primary screen, miR-122 inhibitor project, cell-based, single point, plate reader; Huh7 miR-122 Renilla luciferase sensor, 48 h; neutral wells = 0, positive control = 100; activation (reporter increase), % at 12.5 µM; 340,000 tested, 0.3% active;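 active = mean replicate activation score at least 90 and every replicate individually at or above 90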;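 note: higher luciferase means less miR-122 activity so hits act as miR-122 inhibitors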
INS-1E GSIS act – GLuc luminescence reporter in INS-1E cells, primary screen for activators of glucose-dependent secretion of insulin. activation, % at 16.6 µM. 370,000 tested, 0.61% active. INS-1E GLuc reporter insulin secretion, 2-3 h;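 active = lowest replicate activation of at least 40%, so every replicate reaches that level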;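 note: 0% = median of neutral control wells and 100% = median of IBMX positive control wells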
Wnt act – Wnt/beta-catenin pathway activators, primary screen, cell-based, plate reader, single point. Wnt/beta-catenin reporter cell assay, activator. activation, % at 9.35 µM. 300,000 tested, 1.2% active. AID 743398, 2014; in the data active = activation above about 30%, passing the limit was not always enough;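 note: 0% = neutral control wells and 100% = positive control wells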
DYRK1A inh – rat Dyrk1A kinase inhibitors, primary screen, biochemical, single point, plate reader; Dual specificity tyrosine-phosphorylation-regulated kinase 1A (Rattus norvegicus), Q63470; ADP-Glo luminescence, NFATc1 peptide; inhibition, % at 12.5 µM; 310,000 tested, 0.43% active; AID 504441, 2011;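 note: plate controls were vehicle with enzyme for no effect and no enzyme for full effect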
MITF act – activators of MITF-driven TRPM1 promoter reporter, primary screen, cell-based, SK-MEL-5, luciferase, single point. activation, % at 12.5 µM. SK-MEL-5 TRPM1-promoter luciferase, 24 h; % of positive control, neutral wells = 0. 300,000 tested, 0.75% active;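 active = mean activation of at least 80% with every replicate also reaching 80%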;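 note: 0% = neutral control wells and 100% = parthenolide positive control wells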
Numbers without * were called inactive; ! = a repeat was not active; [ ] = another dose, or the depositor's remark. This is a sample that favours compounds with a hit; in the whole collection about 2.4% have one here. Cut-off read from the data, not from the text of the source, unless noted: active = inhibition above about 50%; inactive = the rest.

Screening CC(C)NC(=O)N(C)C[C@@H]1Oc2ccc(NC(=O)Nc3ccccc3)cc2CC(=O)N([C@H](C)CO)C[C@@H]1C returned miR122 inh -4.5[16.7 µM] and INS-1E GSIS act 9.5.
`CN(C)c1cccc(-c2nnc(SCCCC#N)o2)c1` gave NSD2 HMT inh -0.5, miR122 inh -6.9, Wnt act 40.7*, DYRK1A inh 18.6 and MITF act 42.8.
Screening Cc1ccc(NC(=O)c2cc(-c3ccccc3)nn2-c2ccccc2)cc1 returned NSD2 HMT inh -2.0, miR122 inh 9.3, INS-1E GSIS act -6.8, Wnt act -0.7, DYRK1A inh 0.0 and MITF act 2.7.
CCn1c(SCC(=O)Nc2ccc(N3CCOCC3)cc2)nnc1-c1ccc(OC)cc1 was read as NSD2 HMT inh -3.4, miR122 inh 141.6*, INS-1E GSIS act 4.9, Wnt act -0.9, DYRK1A inh 8.0 and MITF act -1.4.
Screening O=C(Nc1ccc(Br)cc1)c1ccco1 returned NSD2 HMT inh -1.2, miR122 inh 6.7, INS-1E GSIS act 2.6, Wnt act 23.0 and MITF act 90.8*.
`Cc1ccccc1Cc1c(C)nc2c(C(=O)NCc3ccco3)cnn2c1C` gave NSD2 HMT inh 0.9, miR122 inh -3.7, INS-1E GSIS act 45.6*, Wnt act 0.5, DYRK1A inh 3.2 and MITF act 2.9.
Fc1cccc(Cn2cc(C(=S)N3CCOCC3)c3ccccc32)c1 was read as NSD2 HMT inh 16.1, miR122 inh 176.0*, INS-1E GSIS act 2.0, Wnt act -4.9, DYRK1A inh -1.1 and MITF act 19.2.
Screening COC(=O)c1c(-c2ccncc2)csc1NC(=O)c1ccoc1C returned NSD2 HMT inh -1.2, miR122 inh -2.9, DYRK1A inh -2.1 and MITF act 88.2*.
`COc1ccc(CCNS(=O)(=O)c2cn(C)cn2)cc1OC` gave NSD2 HMT inh 0.7, miR122 inh -3.6, INS-1E GSIS act 43.7*, Wnt act 0.0, DYRK1A inh 2.9 and MITF act 0.4.
For COc1ccc(N=C2SC(CC(=O)Nc3ccccc3)C(=O)N2Cc2ccco2)cc1 (centres undefined) the results were NSD2 HMT inh 3.5, miR122 inh -5.3, INS-1E GSIS act -15.1, Wnt act 44.1*, DYRK1A inh 5.7 and MITF act -5.8.
COc1ccc(C2=NN(C(C)=O)C(c3cccs3)C2)cc1OC (centres undefined) was read as NSD2 HMT inh -3.2, miR122 inh -7.7, INS-1E GSIS act 75.6*, Wnt act 0.2 and DYRK1A inh 3.8.
Screening C=CCn1c(SCC(N)=O)nc2scc(-c3ccc(C)o3)c2c1=O returned NSD2 HMT inh 4.8, INS-1E GSIS act 2.3, Wnt act 47.6*, DYRK1A inh 3.8 and MITF act 25.5.
Screening C[C@@H]1CN([C@@H](C)CO)C(=O)c2cc(Br)cnc2O[C@H]1CN(C)C(=O)C1CC1 returned miR122 inh -9.0, INS-1E GSIS act 45.7*! and Wnt act -1.0.
`Cc1noc(C)c1S(=O)(=O)Nc1ccc2c(c1)C(=O)N([C@@H](C)CO)C[C@@H](C)[C@@H](CN(C)C(=O)c1ccncc1)OCCCC[C@@H](C)O2` gave miR122 inh 8.1[16.7 µM] and INS-1E GSIS act 0.9.
For COCCN(C(=O)Cc1cccs1)c1nnc(-c2cccnc2)s1 the results were NSD2 HMT inh -0.3, miR122 inh -0.8, Wnt act 3.4, DYRK1A inh -4.9 and MITF act 7.7.
`C[C@@H]1CN(C(=O)c2cc(COc3cccc(C(F)(F)F)c3)on2)C[C@H](C)O1` gave NSD2 HMT inh 11.3, miR122 inh 1.7, INS-1E GSIS act -1.0, Wnt act 22.6, DYRK1A inh 1.5 and MITF act 103.0*.
COc1ccc2oc(C(=O)Nc3ccccn3)c(C)c2c1 was read as NSD2 HMT inh 2.4, miR122 inh -3.1, INS-1E GSIS act 35.2, Wnt act 42.6*, DYRK1A inh 15.5 and MITF act -8.0.
CC(=O)C(/C=N/c1cc(-c2ccc(C)cc2)nn1-c1ccccc1)=C(\C)O was read as NSD2 HMT inh -1.7, Wnt act 38.4*, DYRK1A inh -5.7 and MITF act 41.9.
`Cc1ccccc1OCc1nc2ccccc2c(=O)n1/N=C/c1c[nH]c2ccccc12` gave NSD2 HMT inh -2.2, miR122 inh -1.5, INS-1E GSIS act -1.0, Wnt act 0.7, DYRK1A inh 8.8 and MITF act 15.0.
`O=C(NCCN1C(=O)C2C3C=CC(C3)C2C1=O)Nc1ccc(Br)cc1` (centres undefined) gave miR122 inh 0.4, INS-1E GSIS act -6.4, Wnt act 37.1*, DYRK1A inh 14.6 and MITF act 67.0.
Screening Cc1noc(C)c1NC(=O)N(C)C[C@H]1OCCCC[C@@H](C)Oc2ccc(NS(=O)(=O)c3ccccc3)cc2C(=O)N([C@@H](C)CO)C[C@@H]1C returned miR122 inh 2.3[16.7 µM] and INS-1E GSIS act -1.5.
`Cc1ccc(C)c(NC(=S)c2ccccn2)c1` gave NSD2 HMT inh 27.9, miR122 inh 23.8, Wnt act 36.3*, DYRK1A inh 14.6 and MITF act 12.8.
Screening CCOC(=O)c1[nH]c(C)c(C(=O)Nc2cc(Cl)ccc2C)c1C returned NSD2 HMT inh -0.4, miR122 inh 38.9, INS-1E GSIS act -8.2, Wnt act -5.3, DYRK1A inh 1.6 and MITF act -7.6.
`Cn1c(SCc2ccc(F)cc2)nnc1-c1ccccn1` gave NSD2 HMT inh -1.3, miR122 inh 13.1, Wnt act 43.2*, DYRK1A inh -2.3 and MITF act 51.6.
Nc1nc(SCc2nc3scc(-c4ccccc4)c3c(=O)[nH]2)n[nH]1 was read as NSD2 HMT inh 3.1, miR122 inh -6.1, INS-1E GSIS act 55.3*, Wnt act 1.5, DYRK1A inh 19.1 and MITF act -5.8.
`O=C(CNc1cccc2ccccc12)N/N=C/c1ccc(OC(=O)/C=C/c2ccco2)cc1` gave NSD2 HMT inh 1.6, miR122 inh 1.4, INS-1E GSIS act 10.9, Wnt act 19.4, DYRK1A inh 4.7 and MITF act -13.1.
`Cn1c(=O)c2c(ncn2CC(=O)N/N=C/C(Br)=C/c2ccccc2)n(C)c1=O` gave NSD2 HMT inh 2.5, miR122 inh -6.0, INS-1E GSIS act 17.7, DYRK1A inh -1.9 and MITF act 8.3.
For CC1CCc2nc(NC(=O)Cc3cccs3)sc2C1 (centres undefined) the results were NSD2 HMT inh 3.8, miR122 inh -5.8, Wnt act -2.8, DYRK1A inh 6.5 and MITF act 126.3*.
`CC1(C)CC(=O)C2=C(C1)Nc1ccccc1NC2c1ccc(F)cc1` (centres undefined) gave NSD2 HMT inh -2.4, INS-1E GSIS act -3.2, Wnt act 1.4, DYRK1A inh 6.2 and MITF act -2.1.
Screening C[C@@H]1CN([C@H](C)CO)C(=O)c2cc(NC(=O)CCC(F)(F)F)ccc2O[C@@H]1CN(C)S(=O)(=O)c1ccccc1 returned miR122 inh 61.3[16.7 µM] and INS-1E GSIS act 13.7.
`CC1CCc2nc(N)c(C#N)c(-c3cccnc3)c2C1` (centres undefined) gave miR122 inh 9.6, INS-1E GSIS act 15.5, Wnt act -11.6, DYRK1A inh 8.6 and MITF act -1.7.
CO[C@@H]1CN(C)C(=O)c2cc(NC(=O)NC(C)C)ccc2OC[C@H](C)N(C(=O)CC2CC2)C[C@H]1C was read as miR122 inh -19.7[16.7 µM] and INS-1E GSIS act -2.4.
